Experimental data reported in ChEMBL document CHEMBL1961873, “Compounds: GSK PKIS; Assays: Nanosyn kinase panel” (2012).

Key:
[1] = target: High affinity nerve growth factor receptor (Homo sapiens) (UniProt P04629); conditions: at 1 µM;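 also: each value is the mean percent inhibition of TRKA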
[2] = target: BDNF/NT-3 growth factors receptor (Homo sapiens) (UniProt Q16620); conditions: at 0.1 µM
[3] = target: BDNF/NT-3 growth factors receptor (Homo sapiens) (UniProt Q16620); conditions: at 1 µM
[4] = target: NT-3 growth factor receptor (Homo sapiens) (UniProt Q16288); conditions: at 0.1 µM
[5] = target: NT-3 growth factor receptor (Homo sapiens) (UniProt Q16288); conditions: at 1 µM
[6] = target: T1, Tyrosine-protein kinase TXK (Homo sapiens) (UniProt P42681); conditions: at 0.1 µM
T1 sequence (whole entry): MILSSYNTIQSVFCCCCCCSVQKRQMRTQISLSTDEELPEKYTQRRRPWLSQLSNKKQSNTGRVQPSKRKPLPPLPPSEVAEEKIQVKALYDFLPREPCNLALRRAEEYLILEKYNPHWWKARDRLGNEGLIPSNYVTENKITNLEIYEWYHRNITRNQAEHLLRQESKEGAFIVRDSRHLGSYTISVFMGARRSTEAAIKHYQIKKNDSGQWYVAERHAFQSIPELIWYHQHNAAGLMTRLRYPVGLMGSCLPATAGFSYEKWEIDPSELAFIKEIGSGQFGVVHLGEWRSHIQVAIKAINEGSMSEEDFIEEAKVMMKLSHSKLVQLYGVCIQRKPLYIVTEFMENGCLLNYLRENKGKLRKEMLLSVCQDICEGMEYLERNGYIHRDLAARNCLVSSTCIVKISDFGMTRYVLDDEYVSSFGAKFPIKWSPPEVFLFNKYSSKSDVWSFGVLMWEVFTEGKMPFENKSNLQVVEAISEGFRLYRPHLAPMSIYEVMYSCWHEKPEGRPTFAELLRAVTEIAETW

[7] = target: T1, Tyrosine-protein kinase TXK (Homo sapiens); conditions: at 1 µM
[8] = target: Non-receptor tyrosine-protein kinase TYK2 (Homo sapiens) (UniProt P29597); conditions: at 0.1 µM;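 also: each value is a mean of the inhibition readings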
[9] = target: T2, Dual specificity protein kinase TTK (Homo sapiens) (UniProt P33981); conditions: at 1 µM;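 also: reported figures are mean TTK inhibition at 1 µM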
T2 sequence (whole entry): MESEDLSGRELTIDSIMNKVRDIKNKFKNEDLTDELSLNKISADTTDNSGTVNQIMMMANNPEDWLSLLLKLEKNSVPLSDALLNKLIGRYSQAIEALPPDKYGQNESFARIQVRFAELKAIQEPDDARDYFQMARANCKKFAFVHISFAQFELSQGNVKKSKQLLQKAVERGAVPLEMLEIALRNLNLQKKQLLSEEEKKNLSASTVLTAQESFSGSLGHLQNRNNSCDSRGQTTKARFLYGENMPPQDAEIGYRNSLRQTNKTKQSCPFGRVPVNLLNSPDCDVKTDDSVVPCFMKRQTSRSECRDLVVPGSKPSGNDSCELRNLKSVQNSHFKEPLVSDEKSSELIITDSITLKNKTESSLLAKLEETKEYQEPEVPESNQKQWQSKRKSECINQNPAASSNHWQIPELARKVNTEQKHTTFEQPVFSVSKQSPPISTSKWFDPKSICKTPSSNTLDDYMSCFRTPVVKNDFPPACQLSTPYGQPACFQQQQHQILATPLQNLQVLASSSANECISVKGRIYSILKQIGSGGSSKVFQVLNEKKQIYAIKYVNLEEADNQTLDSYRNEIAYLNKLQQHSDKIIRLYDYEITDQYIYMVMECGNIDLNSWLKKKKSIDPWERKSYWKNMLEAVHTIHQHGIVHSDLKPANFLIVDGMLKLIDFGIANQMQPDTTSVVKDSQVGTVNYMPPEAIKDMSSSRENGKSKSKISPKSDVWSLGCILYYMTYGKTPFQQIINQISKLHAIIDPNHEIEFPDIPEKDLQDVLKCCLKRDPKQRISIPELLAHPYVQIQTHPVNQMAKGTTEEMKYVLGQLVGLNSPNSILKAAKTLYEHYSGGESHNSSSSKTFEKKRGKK

[10] = target: T3, Aurora kinase A (Homo sapiens) (UniProt O14965); conditions: at 0.1 µM
T3 sequence (whole entry): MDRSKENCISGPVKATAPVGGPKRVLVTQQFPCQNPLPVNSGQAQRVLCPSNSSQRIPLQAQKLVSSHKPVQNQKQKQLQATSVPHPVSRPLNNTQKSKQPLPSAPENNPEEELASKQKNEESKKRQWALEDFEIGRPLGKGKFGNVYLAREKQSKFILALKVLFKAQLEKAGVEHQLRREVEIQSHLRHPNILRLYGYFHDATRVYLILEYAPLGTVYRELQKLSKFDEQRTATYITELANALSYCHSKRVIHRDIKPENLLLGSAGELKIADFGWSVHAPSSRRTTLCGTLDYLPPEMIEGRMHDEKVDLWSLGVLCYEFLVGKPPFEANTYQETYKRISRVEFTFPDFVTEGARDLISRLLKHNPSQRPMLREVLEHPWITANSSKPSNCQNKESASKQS

[11] = target: T3, Aurora kinase A (Homo sapiens); conditions: at 1 µM
[12] = target: Aurora kinase B (Homo sapiens) (UniProt Q96GD4); conditions: at 0.1 µM
[13] = target: Aurora kinase B (Homo sapiens) (UniProt Q96GD4); conditions: at 1 µM
[14] = target: T4, Aurora kinase C (Homo sapiens) (UniProt Q9UQB9); conditions: at 0.1 µM
T4 sequence (whole entry): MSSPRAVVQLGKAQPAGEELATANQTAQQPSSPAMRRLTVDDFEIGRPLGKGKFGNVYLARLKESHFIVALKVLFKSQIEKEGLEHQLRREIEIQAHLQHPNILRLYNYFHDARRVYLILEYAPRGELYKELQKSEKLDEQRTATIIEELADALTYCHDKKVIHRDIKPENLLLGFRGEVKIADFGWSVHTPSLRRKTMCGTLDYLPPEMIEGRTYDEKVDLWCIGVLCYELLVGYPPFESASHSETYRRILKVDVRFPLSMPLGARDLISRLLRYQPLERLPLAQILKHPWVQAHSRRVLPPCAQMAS

[15] = target: T4, Aurora kinase C (Homo sapiens); conditions: at 1 µM
[16] = target: Serine/threonine-protein kinase 10 (Homo sapiens) (UniProt O94804); conditions: at 0.1 µM
[17] = target: Serine/threonine-protein kinase 10 (Homo sapiens) (UniProt O94804); conditions: at 1 µM
[18] = target: T5, Mitogen-activated protein kinase kinase kinase kinase 2 (Homo sapiens) (UniProt Q12851); conditions: at 0.1 µM
T5 sequence (whole entry): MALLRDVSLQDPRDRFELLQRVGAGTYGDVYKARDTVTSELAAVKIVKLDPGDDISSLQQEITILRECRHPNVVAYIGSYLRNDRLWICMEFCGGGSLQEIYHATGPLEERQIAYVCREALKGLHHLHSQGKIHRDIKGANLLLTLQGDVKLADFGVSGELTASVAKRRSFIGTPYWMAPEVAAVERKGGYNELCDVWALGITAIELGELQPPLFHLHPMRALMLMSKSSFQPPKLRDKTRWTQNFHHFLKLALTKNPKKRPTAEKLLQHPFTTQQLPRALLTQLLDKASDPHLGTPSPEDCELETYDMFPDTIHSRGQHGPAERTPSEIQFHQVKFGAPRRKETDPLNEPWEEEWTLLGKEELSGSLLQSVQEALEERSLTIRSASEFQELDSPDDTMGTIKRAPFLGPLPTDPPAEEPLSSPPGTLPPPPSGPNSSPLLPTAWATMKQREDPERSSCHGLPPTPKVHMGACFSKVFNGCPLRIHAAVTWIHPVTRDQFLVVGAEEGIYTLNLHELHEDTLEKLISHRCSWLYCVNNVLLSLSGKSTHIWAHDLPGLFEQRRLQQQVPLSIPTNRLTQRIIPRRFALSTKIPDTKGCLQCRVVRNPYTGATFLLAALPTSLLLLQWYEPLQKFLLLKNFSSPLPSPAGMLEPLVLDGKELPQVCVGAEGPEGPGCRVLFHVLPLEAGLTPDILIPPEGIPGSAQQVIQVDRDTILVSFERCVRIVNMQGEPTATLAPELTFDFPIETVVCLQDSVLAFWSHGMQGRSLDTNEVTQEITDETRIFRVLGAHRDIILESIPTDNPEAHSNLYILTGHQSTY

[19] = target: T5, Mitogen-activated protein kinase kinase kinase kinase 2 (Homo sapiens); conditions: at 1 µM
[20] = target: Mitogen-activated protein kinase kinase kinase kinase 4 (Homo sapiens) (UniProt O95819); conditions: at 0.1 µM

Chain of Aurora kinase B (Homo sapiens) (Q96GD4 whole entry): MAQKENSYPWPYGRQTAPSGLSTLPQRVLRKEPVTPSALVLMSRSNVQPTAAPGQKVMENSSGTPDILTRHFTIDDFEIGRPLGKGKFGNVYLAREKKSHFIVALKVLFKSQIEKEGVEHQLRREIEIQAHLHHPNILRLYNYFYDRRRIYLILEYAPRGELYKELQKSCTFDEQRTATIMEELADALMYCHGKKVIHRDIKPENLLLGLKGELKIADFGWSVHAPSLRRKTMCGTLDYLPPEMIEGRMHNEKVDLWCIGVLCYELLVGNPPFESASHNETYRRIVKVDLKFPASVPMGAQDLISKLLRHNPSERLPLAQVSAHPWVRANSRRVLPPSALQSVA
Chain of Non-receptor tyrosine-protein kinase TYK2 (Homo sapiens) (P29597 whole entry): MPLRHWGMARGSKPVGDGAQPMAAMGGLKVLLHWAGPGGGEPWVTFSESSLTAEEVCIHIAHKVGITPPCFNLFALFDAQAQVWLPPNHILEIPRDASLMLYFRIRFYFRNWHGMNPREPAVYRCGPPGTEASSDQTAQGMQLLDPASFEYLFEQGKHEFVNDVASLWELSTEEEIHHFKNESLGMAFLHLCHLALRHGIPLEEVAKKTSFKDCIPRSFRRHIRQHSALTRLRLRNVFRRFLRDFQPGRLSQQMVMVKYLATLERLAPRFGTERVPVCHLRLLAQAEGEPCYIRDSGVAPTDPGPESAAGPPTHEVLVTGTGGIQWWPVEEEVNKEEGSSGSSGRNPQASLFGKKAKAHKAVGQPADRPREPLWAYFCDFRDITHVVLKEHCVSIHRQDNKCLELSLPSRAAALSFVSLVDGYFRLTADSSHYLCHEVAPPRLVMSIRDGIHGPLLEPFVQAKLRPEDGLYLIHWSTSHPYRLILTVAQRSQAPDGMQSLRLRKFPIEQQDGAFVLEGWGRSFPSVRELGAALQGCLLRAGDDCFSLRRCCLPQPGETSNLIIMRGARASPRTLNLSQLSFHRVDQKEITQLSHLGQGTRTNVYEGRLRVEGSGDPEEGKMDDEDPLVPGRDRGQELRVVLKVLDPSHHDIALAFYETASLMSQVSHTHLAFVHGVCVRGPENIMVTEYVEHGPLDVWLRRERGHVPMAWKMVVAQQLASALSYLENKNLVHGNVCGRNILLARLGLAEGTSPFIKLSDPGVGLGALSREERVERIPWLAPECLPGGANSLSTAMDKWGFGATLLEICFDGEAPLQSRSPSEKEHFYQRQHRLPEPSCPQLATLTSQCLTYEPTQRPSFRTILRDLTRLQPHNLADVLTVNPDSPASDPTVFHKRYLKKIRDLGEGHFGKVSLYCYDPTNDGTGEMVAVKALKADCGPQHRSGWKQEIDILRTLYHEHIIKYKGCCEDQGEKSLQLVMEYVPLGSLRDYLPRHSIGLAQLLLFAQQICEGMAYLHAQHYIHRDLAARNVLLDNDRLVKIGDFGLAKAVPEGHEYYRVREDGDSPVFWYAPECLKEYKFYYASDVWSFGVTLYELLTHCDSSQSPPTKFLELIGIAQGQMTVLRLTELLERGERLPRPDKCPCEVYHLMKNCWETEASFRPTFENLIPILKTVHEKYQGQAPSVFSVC
Chain of BDNF/NT-3 growth factors receptor (Homo sapiens) (Q16620 32-822 limits assumed): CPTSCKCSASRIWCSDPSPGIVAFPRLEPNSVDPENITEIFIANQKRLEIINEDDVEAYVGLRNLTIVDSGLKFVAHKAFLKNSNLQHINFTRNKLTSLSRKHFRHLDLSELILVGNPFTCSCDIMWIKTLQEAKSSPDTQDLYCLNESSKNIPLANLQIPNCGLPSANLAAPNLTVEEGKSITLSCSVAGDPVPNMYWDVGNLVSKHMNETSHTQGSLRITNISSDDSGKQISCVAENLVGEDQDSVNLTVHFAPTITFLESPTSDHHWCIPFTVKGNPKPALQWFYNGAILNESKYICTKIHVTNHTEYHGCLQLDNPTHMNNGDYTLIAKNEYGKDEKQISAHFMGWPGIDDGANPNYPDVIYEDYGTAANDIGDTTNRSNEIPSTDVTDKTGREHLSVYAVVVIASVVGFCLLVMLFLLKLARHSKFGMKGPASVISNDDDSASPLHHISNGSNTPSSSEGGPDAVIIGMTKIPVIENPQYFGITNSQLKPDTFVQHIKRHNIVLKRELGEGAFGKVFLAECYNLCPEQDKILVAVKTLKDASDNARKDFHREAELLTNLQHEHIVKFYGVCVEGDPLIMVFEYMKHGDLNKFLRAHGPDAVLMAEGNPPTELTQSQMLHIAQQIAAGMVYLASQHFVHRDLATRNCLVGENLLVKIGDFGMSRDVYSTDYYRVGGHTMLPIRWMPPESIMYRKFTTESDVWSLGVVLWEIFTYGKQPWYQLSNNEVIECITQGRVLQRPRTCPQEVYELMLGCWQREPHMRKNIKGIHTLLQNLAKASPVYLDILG
Chain of NT-3 growth factor receptor (Homo sapiens) (Q16288 32-839 limits assumed): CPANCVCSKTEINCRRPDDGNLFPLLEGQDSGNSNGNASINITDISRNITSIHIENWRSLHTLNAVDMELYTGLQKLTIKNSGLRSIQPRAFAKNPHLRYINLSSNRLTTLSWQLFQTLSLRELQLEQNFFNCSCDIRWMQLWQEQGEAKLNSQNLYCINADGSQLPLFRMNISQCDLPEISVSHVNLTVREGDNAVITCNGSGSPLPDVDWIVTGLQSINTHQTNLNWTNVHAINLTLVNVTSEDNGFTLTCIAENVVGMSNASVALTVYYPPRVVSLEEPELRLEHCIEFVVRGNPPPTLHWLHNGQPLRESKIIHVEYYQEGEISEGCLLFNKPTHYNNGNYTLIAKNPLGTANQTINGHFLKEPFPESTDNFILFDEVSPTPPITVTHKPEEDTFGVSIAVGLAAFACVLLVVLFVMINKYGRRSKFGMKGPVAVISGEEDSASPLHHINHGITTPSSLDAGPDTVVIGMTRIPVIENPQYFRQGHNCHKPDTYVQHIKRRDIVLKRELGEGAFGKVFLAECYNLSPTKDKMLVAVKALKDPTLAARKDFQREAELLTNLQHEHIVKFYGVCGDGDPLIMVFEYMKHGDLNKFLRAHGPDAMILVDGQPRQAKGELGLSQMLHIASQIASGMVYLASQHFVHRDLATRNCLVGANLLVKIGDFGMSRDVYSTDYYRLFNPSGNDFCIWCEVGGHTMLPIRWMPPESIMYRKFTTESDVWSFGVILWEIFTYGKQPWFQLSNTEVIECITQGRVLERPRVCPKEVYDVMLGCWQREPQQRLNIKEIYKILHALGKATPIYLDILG
Chain of Serine/threonine-protein kinase 10 (Homo sapiens) (O94804 whole entry, looked up): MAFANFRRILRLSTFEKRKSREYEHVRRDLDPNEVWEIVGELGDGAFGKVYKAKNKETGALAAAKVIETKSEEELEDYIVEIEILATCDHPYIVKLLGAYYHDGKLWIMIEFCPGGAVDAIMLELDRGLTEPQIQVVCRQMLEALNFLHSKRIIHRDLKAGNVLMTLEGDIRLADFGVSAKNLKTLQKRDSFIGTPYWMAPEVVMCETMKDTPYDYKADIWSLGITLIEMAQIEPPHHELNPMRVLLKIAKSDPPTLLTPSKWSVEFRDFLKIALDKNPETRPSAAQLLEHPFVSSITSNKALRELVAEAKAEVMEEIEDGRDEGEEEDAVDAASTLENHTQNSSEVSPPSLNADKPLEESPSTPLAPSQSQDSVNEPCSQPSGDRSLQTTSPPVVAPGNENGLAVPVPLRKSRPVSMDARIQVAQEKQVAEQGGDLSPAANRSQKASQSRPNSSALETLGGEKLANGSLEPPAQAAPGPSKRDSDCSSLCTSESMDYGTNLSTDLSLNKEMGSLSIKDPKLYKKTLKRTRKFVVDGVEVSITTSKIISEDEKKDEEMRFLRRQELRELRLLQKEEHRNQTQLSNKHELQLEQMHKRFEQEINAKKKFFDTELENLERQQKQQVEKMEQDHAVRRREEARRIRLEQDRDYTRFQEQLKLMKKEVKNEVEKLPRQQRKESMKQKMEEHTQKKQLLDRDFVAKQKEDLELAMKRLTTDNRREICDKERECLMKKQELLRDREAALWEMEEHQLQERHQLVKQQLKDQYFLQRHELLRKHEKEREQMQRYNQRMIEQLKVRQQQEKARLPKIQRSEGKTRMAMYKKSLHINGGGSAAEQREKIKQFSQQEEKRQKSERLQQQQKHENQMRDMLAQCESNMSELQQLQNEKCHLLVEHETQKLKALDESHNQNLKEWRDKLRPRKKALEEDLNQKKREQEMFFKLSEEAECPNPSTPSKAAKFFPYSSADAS
Chain of High affinity nerve growth factor receptor (Homo sapiens) (P04629 33-796 limits assumed): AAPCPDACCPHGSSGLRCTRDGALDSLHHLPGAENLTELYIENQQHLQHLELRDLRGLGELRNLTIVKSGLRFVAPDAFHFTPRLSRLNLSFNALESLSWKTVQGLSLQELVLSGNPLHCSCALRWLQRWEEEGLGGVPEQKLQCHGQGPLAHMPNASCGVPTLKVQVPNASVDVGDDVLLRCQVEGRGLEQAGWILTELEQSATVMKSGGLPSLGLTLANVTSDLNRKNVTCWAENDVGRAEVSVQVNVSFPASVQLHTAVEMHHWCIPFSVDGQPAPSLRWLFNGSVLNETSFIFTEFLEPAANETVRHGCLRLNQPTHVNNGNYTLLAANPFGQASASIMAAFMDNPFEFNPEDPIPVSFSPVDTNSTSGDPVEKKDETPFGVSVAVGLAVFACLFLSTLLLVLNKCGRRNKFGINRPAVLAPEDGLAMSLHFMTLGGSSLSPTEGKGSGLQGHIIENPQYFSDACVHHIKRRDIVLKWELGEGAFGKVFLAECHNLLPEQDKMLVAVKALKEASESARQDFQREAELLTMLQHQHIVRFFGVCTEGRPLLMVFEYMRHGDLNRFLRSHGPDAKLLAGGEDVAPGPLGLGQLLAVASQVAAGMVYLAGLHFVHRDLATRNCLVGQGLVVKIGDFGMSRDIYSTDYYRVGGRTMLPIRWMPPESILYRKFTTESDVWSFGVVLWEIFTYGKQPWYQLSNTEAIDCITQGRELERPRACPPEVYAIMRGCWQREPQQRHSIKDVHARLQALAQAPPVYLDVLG

c1cc(-c2cnn3nc(N4CCOCC4)ccc23)nc(NC2CC2)n1
inhibition [1]: 0.98%
inhibition [2]: 1.83%
inhibition [3]: 1.21%
inhibition [4]: 1.5%
inhibition [5]: 2.55%
inhibition [6]: 3.34%
inhibition [7]: 6.11%
inhibition [8]: -8.45%
inhibition [9]: 60.1%
inhibition [10]: 1.84%
inhibition [11]: 22%
inhibition [12]: 7.41%
inhibition [13]: 46.8%
inhibition [14]: 7.39%
inhibition [15]: 75.5%
inhibition [16]: 5.74%
inhibition [17]: 12.1%
inhibition [18]: -0.22%
inhibition [19]: 5.78%
inhibition [20]: 6.38%

COc1cccc(-c2c[nH]c3c(N/N=C/c4ccncc4)ncnc23)c1
inhibition [1]: 7.45%
inhibition [2]: 2.41%
inhibition [3]: 19.4%
inhibition [4]: 4.04%
inhibition [5]: 23.3%
inhibition [6]: 4.87%
inhibition [7]: 16.8%
inhibition [8]: 1.21%
inhibition [9]: 10.6%
inhibition [10]: 4.07%
inhibition [11]: 37.7%
inhibition [12]: 9.33%
inhibition [13]: 55.4%
inhibition [14]: 13.2%
inhibition [15]: 90.2%
inhibition [16]: 8.9%
inhibition [17]: 35.4%
inhibition [18]: 3.34%
inhibition [19]: 11.9%
inhibition [20]: 26%

CCn1c(-c2nonc2N)nc2cnc(Oc3cccc(NC(=O)c4ccc(N(C)C)cc4)c3)cc21
inhibition [1]: -1.16%
inhibition [2]: 0.09%
inhibition [3]: 0.73%
inhibition [4]: -0.04%
inhibition [5]: 1.6%
inhibition [6]: 1.57%
inhibition [7]: 3.29%
inhibition [8]: -5.17%
inhibition [9]: 2.67%
inhibition [10]: 6.99%
inhibition [11]: 79.2%
inhibition [12]: 3.58%
inhibition [13]: 18.1%
inhibition [14]: 1.17%
inhibition [15]: 43.7%
inhibition [16]: 2.62%
inhibition [17]: 5.59%
inhibition [18]: -0.28%
inhibition [19]: 3.56%
inhibition [20]: 3.32%
